The nature of assay [1]: qHTS of pediatric cancer cell lines to identify multiple opportunities for drug repurposing: Primary screen for OHS-50 cells (AID 1347103). Also: nearly all actives have a fitted effect of over 40% in size. Also: potency is read from the fitted curve at half-maximal effect. Put shortly:
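Cells (500-1,000/well) rested 5 h, then received compounds for 48 h; metabolically active cells were measured by CellTiter-Glo luminescence. Final concentrations spanned up to 46 µM (MIPE, 11-point) or 0.59 nM-46 µM (NPC, 8-point) in primary screens, 11-point in follow-ups.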
For orientation: In qHTS, concentration-response curves come from the screen itself.

The nature of assay [2]: qHTS of pediatric cancer cell lines to identify multiple opportunities for drug repurposing: Primary screen for MG 63 (6-TG R) cells (AID 1347105). Also: nearly all actives have a fitted effect of over 50% in size. Also: potency is read from the fitted curve at half-maximal effect. Put shortly: (§1)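 ATP-based luminescence (CellTiter-Glo) quantifies viability after a 48-hour exposure. Compounds are dosed across 8 or 11 final concentrations; DMSO and 2.3 µM bortezomib serve as controls.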
Assay [3] is described as follows: qHTS of pediatric cancer cell lines to identify multiple opportunities for drug repurposing: Primary screen for control Hh wild type fibroblast cells (AID 1347106).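 Also: series mostly up to about 46 µM; a drop in luminescence marks cytotoxicity and a rise apparent proliferation; nearly all actives have a fitted effect of over 55% in size.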 Put shortly:
(§2)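 Viability after 48 h compound treatment at 37C, 500-1,000 cells/well, read as ATP luminescence with CellTiter-Glo. Primary screens used 11-point (MIPE, 0.78 nM-46 µM) or 8-point (NPC, 0.59 nM-46 µM) final concentrations; follow-up screens used 11-point dilutions.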

Assay [4] can be described thus: qHTS of pediatric cancer cell lines to identify multiple opportunities for drug repurposing: Primary screen for Rh30 cells (AID 1347107). Also: series mostly up to about 46 µM; nearly all actives have a fitted effect of over 75% in size. Put shortly: as §2
Assay [5] can be described thus: qHTS of pediatric cancer cell lines to identify multiple opportunities for drug repurposing: Primary screen for Rh41 cells (AID 1347108). Also: nearly all actives have a fitted effect of over 70% in size. Also: potency is read from the fitted curve at half-maximal effect. Put shortly: as §1
The nature of assay [6]: qHTS of pediatric cancer cell lines to identify multiple opportunities for drug repurposing: Primary screen for RD cells (AID 1347104). Also: nearly all actives have a fitted effect of over 55% in size. Also: potency is read from the fitted curve at half-maximal effect. Put shortly:
as §1

Assay [7] is described as follows: qHTS of pediatric cancer cell lines to identify multiple opportunities for drug repurposing: Confirmatory screen for NB1643 cells (AID 1347109). Also: potency is read from the fitted curve at half-maximal effect; nearly all actives have a fitted effect of over 45% in size. Put shortly: as §2
Assay [8] in a line: qHTS of pediatric cancer cell lines to identify multiple opportunities for drug repurposing: Confirmatory screen for SK-N-MC cells (AID 1347111).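 Also: potency is read from the fitted curve at half-maximal effect; cells exposed to compound for 48 h before the readout; nearly all actives have a fitted effect of over 70% in size.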 Put shortly:
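SK-N-MC cells at 500-1,000 cells/well in growth media were pre-incubated 5 h, then exposed to compounds at 11-point dilutions for 48 h at 37 degrees C, 5% CO2. Viability was read as CellTiter-Glo luminescence.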

Assay [9] is described as follows: qHTS of pediatric cancer cell lines to identify multiple opportunities for drug repurposing: Confirmatory screen for LAN-5 cells (AID 1347113). Also: potency is read from the fitted curve at half-maximal effect; nearly all actives have a fitted effect of over 65% in size. Put shortly:
as §2

Assay [10] is described as follows: qHTS of pediatric cancer cell lines to identify multiple opportunities for drug repurposing: Confirmatory screen for NB-EBc1 cells (AID 1347115). Also: potency is read from the fitted curve at half-maximal effect; nearly all actives have a fitted effect of over 45% in size. Put shortly:
as §2

Assay [11] is described as follows: qHTS of pediatric cancer cell lines to identify multiple opportunities for drug repurposing: Confirmatory screen for MG 63 (6-TG R) cells (AID 1347119). Also: potency is read from the fitted curve at half-maximal effect; nearly all actives have a fitted effect of over 55% in size. Put shortly: as §2
Assay [12] in a line: qHTS of pediatric cancer cell lines to identify multiple opportunities for drug repurposing: Confirmatory screen for control Hh wild type fibroblast cells (AID 1347121). Also: nearly all actives have a fitted effect of over 70% in size. Put shortly: as §2
Assay [13] is described as follows: qHTS of pediatric cancer cell lines to identify multiple opportunities for drug repurposing: Confirmatory screen for Rh41 cells (AID 1347123).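 Also: potency is read from the fitted curve at half-maximal effect; 48 h compound exposure; nearly all actives have a fitted effect of over 60% in size.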 Put shortly: as §2
The nature of assay [14]: qHTS of pediatric cancer cell lines to identify multiple opportunities for drug repurposing: Confirmatory screen for Rh30 cells (AID 1347126). Also: potency is read from the fitted curve at half-maximal effect; nearly all actives have a fitted effect of over 55% in size. Put shortly: as §2
The nature of assay [15]: qHTS of pediatric cancer cell lines to identify multiple opportunities for drug repurposing: Confirmatory screen for A673 cells (AID 1347110). Also: potency is read from the fitted curve at half-maximal effect; nearly all actives have a fitted effect of over 65% in size. Put shortly:
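qHTS titration format: primary MIPE 0.78 nM-46 µM (11 pts), NPC 0.59 nM-46 µM; confirmation 11 pts. 48 h, CTG luminescence.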

Assay [16] in a line: qHTS of pediatric cancer cell lines to identify multiple opportunities for drug repurposing: Confirmatory screen for U-2 OS cells (AID 1347122). Also: potency is read from the fitted curve at half-maximal effect; nearly all actives have a fitted effect of over 65% in size. Put shortly: as §2
Assay [17] can be described thus: qHTS of pediatric cancer cell lines to identify multiple opportunities for drug repurposing: Confirmatory screen for RD cells (AID 1347124).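 Also: potency is read from the fitted curve at half-maximal effect; cells exposed to compound for 48 h before viability readout; nearly all actives have a fitted effect of over 65% in size.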 Put shortly:
as §2

Assay [18] in a line: qHTS of pediatric cancer cell lines to identify multiple opportunities for drug repurposing: Confirmatory screen for Rh18 cells (AID 1347125). Also: nearly all actives have a fitted effect of over 55% in size. Also: potency is read from the fitted curve at half-maximal effect. Put shortly: as §2
A short description of assay [19]: qHTS of pediatric cancer cell lines to identify multiple opportunities for drug repurposing: Confirmatory screen for DAOY cells (AID 1347114). Put shortly:
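Viability measured as metabolically active cells via CellTiter-Glo luminescence following 48 hours of compound exposure, 11-point dilutions in confirmatory testing. 500-1,000 cells/well plated 5 hours before dosing; controls were DMSO and 2.3 µM bortezomib.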

A short description of assay [20]: qHTS of pediatric cancer cell lines to identify multiple opportunities for drug repurposing: Confirmatory screen for Saos-2 cells (AID 1347127). Also: potency is read from the fitted curve at half-maximal effect; nearly all actives have a fitted effect of over 60% in size. Put shortly:
as §2

Inconclusive results are not listed. The source made the active and inactive calls. Calls follow the shape of the dose curve; as a rule, active = well fitted curve in the direction sought with a large enough effect; inconclusive = small, poorly fitted or top-dose-only effect, or another doubt; inactive = no such curve, though single readings can be large; an effect the other way counts as inactive or inconclusive.

With `CCOc1ccccc1OCC1CNCCO1` (stereo not given), the Potency result in assay [1], in assay [2], in assay [3], in assay [4] and in assay [5] was “inactive” throughout.
As to `O=c1[nH]sc2cc(Cl)ccc12`, the Potency is 13.8 µM (active) in assay [1]; 8.27 µM (active) in assay [7]; 9.27 µM (active) in assay [8]; 10.4 µM (active) in [9]; 20.8 µM (active) in assay [10]; 20.8 µM (active) in [11]. For the same compound, the Potency is 1.85 µM (active) in [13] and 6.57 µM (active) in assay [14]. Moreover, the Potency result in assay [6], in assay [3] and in [12] was “inactive” each time.
Consider `CCN(CC)CCOc1ccc(/C(=C(\Cl)c2ccccc2)c2ccccc2)cc1`, for which the Potency was 24.6 µM (active) in assay [1] and 23.7 µM (active) in assay [6]. Moreover, the Potency entry in [3] and in [4] was “inactive” throughout.
Turning to `O=C1NCCN1CCN1CCC(c2cn(-c3ccc(F)cc3)c3ccc(Cl)cc23)CC1`, the Potency in [1] is 11 µM (active); in assay [6] it was 26.6 µM (active). The Potency entry in assay [4] was “inactive”.
`CCCCCC(=O)O[C@]1(C(C)=O)CC[C@H]2[C@@H]3CCC4=CC(=O)CC[C@]4(C)[C@H]3CC[C@@]21C`: the Potency in assay [1] was 15.5 µM (active). Also, the Potency result in assay [2], in assay [3] and in assay [4] was “inactive” throughout.
As for `CN(C)C(=O)CNC(=O)Cc1ccccc1`, the Potency result in [1], in assay [6], in [3], in assay [4] and in assay [5] was “inactive” throughout.
Turning to `Nc1nc2ccccc2n1Cc1ccc(F)cc1`, the Potency in assay [1] is 17.4 µM (active). In addition, the Potency result in [2] and in [3] was “inactive” throughout.
Consider `Nc1c2ccccc2nc2ccccc12`, for which the Potency is 24.6 µM (active) in [1]; 15 µM (active) in assay [6]; 16.8 µM (active) in [5]; 4.14 µM (active) in assay [7]; 6.57 µM (active) in assay [15]; 3.29 µM (active) in assay [8]. Moreover, the Potency was 3.69 µM (active) in assay [9]; 6.57 µM (active) in [10]; 14.7 µM (active) in assay [16]; 16.5 µM (active) in assay [13]; 3.29 µM (active) in [17]; 4.65 µM (active) in assay [18]. For the same compound, the Potency in [14] was 7.37 µM (active).
Turning to `CCCc1c2oc(C(=O)O)cc(=O)c2cc2c(=O)cc(C(=O)O)n(CC)c12`, the Potency entry in [1], in [2], in assay [3], in [4] and in assay [5] was “inactive” in each case.
As for `O=C(NO)c1ccccc1`, the Potency entry in assay [1], in assay [2], in assay [3] and in [4] was “inactive” each time.
Take `CN1CCCN(C(c2ccccc2)c2ccc(Cl)cc2)CC1` (stereo not given): in [1], the Potency is 30.9 µM (active). Moreover, the Potency entry in [2], in assay [3] and in [4] was “inactive” each time.
Take `O=C1NC2CCCCN2C12CCN(CCCN1c3ccccc3CCc3ccc(Cl)cc31)CC2` (stereo not given): in assay [1], the Potency was 27.6 µM (active). Also, the Potency entry in [3] and in [4] was “inactive” throughout.
On to `O=C(COCCOCCOCC(=O)Nc1c(I)cc(I)c(C(=O)O)c1I)Nc1c(I)cc(I)c(C(=O)O)c1I`, for which the Potency entry in assay [1], in assay [2], in assay [3], in [4] and in assay [5] was “inactive” in each case.
Take `CC1CCCCN1CCCOC(=O)c1ccc(OC2CCCCC2)cc1` (stereo not given): the Potency in [1] was 24.6 µM (active). Further, the Potency entry in assay [2], in assay [3], in assay [4] and in [5] was “inactive” throughout.
As to `CCCCCCCC(=O)[O-].CCCCCCCC(=O)[O-].[Zn+2]`, the Potency entry in [1], in assay [2], in assay [3] and in assay [5] was “inactive” in each case.
Regarding `O=C1Nc2ccccc2C1(c1ccc(O)cc1)c1ccc(O)cc1`, the Potency is 0.872 µM (active) in assay [1] and 133 nM (active) in assay [2]. In addition, the Potency result in [3], in assay [4] and in assay [5] was “inactive” throughout.
For the compound `OC(CCCN1CCCCC1)(c1ccccc1)c1ccccc1`, the Potency entry in assay [6], in [2], in assay [3] and in assay [4] was “inactive” in each case.
Consider `CCC1=C[C@@H]2CN(C1)Cc1c([nH]c3ccccc13)[C@@](C(=O)OC)(c1cc3c(cc1OC)N(C)[C@H]1[C@@](O)(C(=O)OC)[C@H](OC(C)=O)[C@]4(CC)C=CCN5CC[C@]31[C@@H]54)C2`, for which the Potency in assay [1] was 0.0195 µM (active); in [2], 21.1 nM (active); in assay [7], 0.104 µM (active); in assay [15], 0.0117 µM (active); in [8], 0.0185 µM (active); in [9], 0.329 µM (active). Moreover, the Potency in assay [19] was 32.9 nM (active); in [11] it was 0.0233 µM (active); in [16] it was 0.185 µM (active); in assay [17] it was 0.0293 µM (active); in assay [20], 18.5 nM (active). Further, the Potency result in assay [4], in assay [12] and in assay [18] was “inactive” in each case.
On to `COc1cc2c(cc1OC)C(=O)CC2`, for which the Potency result in [6], in assay [2], in assay [3] and in assay [4] was “inactive” each time.

The values are drawn from PubChem BioAssay (NCATS).
